“And” between values parts separate entries of the source, which are not always exact repeats. Equal values may be shown once. Inconclusive results are not listed. The source made the active and inactive calls. Unless noted, calls come from the whole dose curve; as a rule, active = well fitted curve in the direction sought with a large enough effect; inconclusive = small, poorly fitted or top-dose-only effect, or another doubt; inactive = no such curve, though single readings can be large; an effect the other way counts as inactive or inconclusive.

A short description of assay [1]: Cell Viability - LYMP2-012 (AID 982).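 Note: cellular ATP by luciferase luminescence where a drop means cytotoxicity; cells exposed to compound for one day before reading; nearly all actives have a fitted effect of over 55% in size.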 Note: potency is the fitted concentration of half-maximal effect.
A short description of assay [2]: Cell Viability - LYMP2-014 (AID 983). Note: nearly all actives have a fitted effect of over 50% in size. Note: potency is the fitted concentration of half-maximal effect. The procedure, abridged: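 Decrease in intracellular ATP after 24 hr treatment at 37 C, measured by luciferase luminescence, indicated cytotoxicity. Concentration-response data were fitted with the standard Hill equation to give AC50.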
A short description of assay [3]: Cell Viability - LYMP2-016 (AID 984).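 Note: cells exposed to compound for 24 hours at 37 °C; nearly all actives have a fitted effect of over 55% in size.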 Note: potency is the fitted concentration of half-maximal effect. The procedure, abridged:
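Cytotoxicity was scored by luminescent ATP content (CellTiter-Glo) after 24 h compound exposure at 37 C of a human lymphoblastoid line at 2500 cells/well. Concentration-response data were fitted to the Hill equation for AC50.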

Assay [4] can be described thus: Cell Viability - LYMP2-018 (AID 985).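 Note: compound exposure lasted 24 hr at 37 °C; nearly all actives have a fitted effect of over 50% in size.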 Note: potency is the fitted concentration of half-maximal effect. The procedure, abridged:
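Acute cytotoxicity is scored as a concentration-dependent drop in intracellular ATP after 24 hr exposure of the lymphoblastoid line in complete culture medium, measured by luciferase luminescence. Potency is expressed as AC50 from Hill modelling.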

Assay [5] in a line: Cell Viability - LYMP2-020 (AID 986). Note: nearly all actives have a fitted effect of over 55% in size. Note: potency is the fitted concentration of half-maximal effect. The procedure, abridged: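 Acute cytotoxicity in a human lymphoblastoid line is scored as a concentration-dependent fall in cellular ATP after 24 hr at 37 C in complete medium. The positive control is tetraoctylammonium bromide, and potency is given as Hill-fit AC50.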
Assay [6] is described as follows: Cell Viability - LYMP2-022 (AID 987). Note: nearly all actives have a fitted effect of over 55% in size. Note: potency is the fitted concentration of half-maximal effect. The procedure, abridged: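 Acute toxicity in a human lymphoblastoid line is scored as decreased intracellular ATP after 24 hr compound treatment at 37 C. ATP is measured by CellTiter-Glo luminescence; curves are fitted with the Hill equation to give AC50.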
The nature of assay [7]: Cell Viability - LYMP2-024 (AID 988). Note: nearly all actives have a fitted effect of over 60% in size. Note: potency is the fitted concentration of half-maximal effect. The procedure, abridged:
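Acute toxicity is measured as concentration-dependent loss of intracellular ATP in a human lymphoblastoid line treated 24 hours at 37 C. Luciferase luminescence quantifies ATP; AC50 values come from standard Hill-equation modelling.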

Assay [8] in a line: Cell Viability - LYMP2-026 (AID 989). Note: nearly all actives have a fitted effect of over 50% in size. Note: potency is the fitted concentration of half-maximal effect. The procedure, abridged:
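Concentration-dependent loss of intracellular ATP in human lymphoblastoid cells after 24 hr at 37 C, quantified by luciferase luminescence. AC50 derived from standard Hill equation.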

Assay [9] is described as follows: Cell Viability - LYMP1-002 - Assay at 24 hr (AID 993). Note: potency is the fitted concentration of half-maximal effect. The procedure, abridged:
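qHTS, LYMP1-002 lymphoblastoid, 24 h cpd, 37 C, CellTiter-Glo ATP luminescence; AC50 via Hill eq.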

A short description of assay [10]: qHTS Assay for Lipid Storage Modulators (AID 1519; calls by dose curve; for activity change, negative = inhibition: % is set by controls: 0 for no effect and ±100 for the full control effect). Conditions: Drosophila S3 cells, BODIPY lipid droplet/cell ratio, laser cytometry, cells loaded with oleic acid. The procedure, abridged:
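Cells seeded at 5,000 per well were treated with compounds over a concentration series and loaded with oleic acid (400 uM, as added). Lipid droplet fluorescence (488 nm excitation, 500-530 nm channel) was read by laser-scanning cytometry and normalized to 20 uM Triacsin C.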

Assay [11] deals with Alpha-galactosidase A (Homo sapiens) (UniProt P06280). The assay is described as follows: Counterscreen for Glucocerebrosidase Inhibitors: qHTS Assay for Human alpha-Galactosidase at pH 4.5 (AID 992). Note: 0% is about no effect. The procedure, abridged: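 Enzyme at 2 nM final was combined with compound (0.7 nM to 77 uM) and 80 uM 4-methylumbelliferyl alpha-D-galactopyranoside in 50 mM citric acid, 0.005% Tween-20, pH 4.5. After 20 min at room temperature, fluorescence was read (Ex 365/Em 440 nm); AC50 came from Hill fits.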

Assay [12] concerns the target alpha-glucosidase (Oryza sativa, rice) (UniProt Q653V4). Nature of the assay: Counterscreen for Glucocerebrosidase Inhibitors: qHTS Assay for Rice alpha-Glucosidase at pH 5.0 (AID 997).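 Note: 0% = full activity with enzyme and -100% = basal without enzyme.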 The procedure, abridged: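 Rice alpha-glucosidase (4 nM final) with 400 uM 4-methylumbelliferyl-alpha-D-glucopyranoside in citrate buffer pH 5.0, 20 min at room temperature, stopped at pH 10; fluorescence 365/440 nm, compounds 0.7 nM–77 uM, AC50 from Hill fits.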

For assay [13], the target named is DNA repair nuclease/redox regulator APEX1 (Homo sapiens) (UniProt P27695). The assay is described as follows: qHTS Validation Assay for Inhibitors of the Human Apurinic/apyrimidinic Endonuclease 1 (APE1) (AID 1705;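 note: TAMRA fluorescence gain over two minutes as APE1 cuts a quenched THF abasic duplex; % is set by controls: 0 for no effect and ±100 for the full control effect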). The procedure, abridged: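 Activity read as rising fluorescence (598 nm emission, 525 nm excitation) from incision of a TAMRA/BHQ-2 duplex carrying a THF abasic site (50 nM). Compound and enzyme sat 15 min at RT before substrate start; signal change between first and third 60-s reads.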

Assay [14] concerns the target Endonuclease 4 (Escherichia coli (strain K12)) (UniProt P0A6C1). The assay is described as follows: Counterscreen for APE1 Inhibitors: qHTS Validation Assay for Inhibitors of Endonuclease IV (AID 1708). Note: % is set by controls: 0 for no effect and ±100 for the full control effect. The procedure, abridged: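 Cleavage of a quenched abasic-site DNA duplex (50 nM, 5'-TAMRA, 3'-BHQ-2) by 2 nM enzyme is followed as fluorescence increase. Compounds are preincubated with enzyme 15 min at room temperature before substrate addition.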

Assay [15] is described as follows: qHTS for differential inhibitors of proliferation of Plasmodium falciparum line 7G8 (AID 1815).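 Note: potency is the fitted concentration of half-maximal effect; parasite growth measured after three days of incubation.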
Assay [16] is described as follows: qHTS for differential inhibitors of proliferation of Plasmodium falciparum line GB4 (AID 1816).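 Note: potency is the fitted concentration of half-maximal effect; parasite growth measured after 72 h incubation.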 Conditions: Potency: Plasmodium falciparum GB4 proliferation inhibition.
Assay [17] in a line: qHTS for differential inhibitors of proliferation of Plasmodium falciparum line 3D7 (AID 1876). Note: potency is the fitted concentration of half-maximal effect.
The nature of assay [18]: qHTS for differential inhibitors of proliferation of Plasmodium falciparum line D10 (AID 1877).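 Note: potency is the fitted concentration of half-maximal effect; parasites grown with compound for 72 h before DNA staining.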
The mark [19] stands for this setting: measured here: cell count channel max response.
Setting [20] is: measured here: lipid channel max response.

Chain of Alpha-galactosidase A (Homo sapiens) (P06280 whole entry, looked up): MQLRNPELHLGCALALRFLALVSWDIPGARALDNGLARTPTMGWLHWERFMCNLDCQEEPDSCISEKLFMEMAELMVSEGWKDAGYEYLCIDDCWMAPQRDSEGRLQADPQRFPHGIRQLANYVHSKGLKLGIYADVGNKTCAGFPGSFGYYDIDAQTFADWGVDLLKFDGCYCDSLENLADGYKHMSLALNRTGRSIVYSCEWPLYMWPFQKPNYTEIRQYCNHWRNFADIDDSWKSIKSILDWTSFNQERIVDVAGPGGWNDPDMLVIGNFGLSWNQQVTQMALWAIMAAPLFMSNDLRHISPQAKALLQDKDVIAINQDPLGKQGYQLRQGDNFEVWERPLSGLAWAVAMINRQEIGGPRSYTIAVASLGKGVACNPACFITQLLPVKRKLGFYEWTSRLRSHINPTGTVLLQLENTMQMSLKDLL
Chain of DNA repair nuclease/redox regulator APEX1 (Homo sapiens) (P27695 whole entry, looked up): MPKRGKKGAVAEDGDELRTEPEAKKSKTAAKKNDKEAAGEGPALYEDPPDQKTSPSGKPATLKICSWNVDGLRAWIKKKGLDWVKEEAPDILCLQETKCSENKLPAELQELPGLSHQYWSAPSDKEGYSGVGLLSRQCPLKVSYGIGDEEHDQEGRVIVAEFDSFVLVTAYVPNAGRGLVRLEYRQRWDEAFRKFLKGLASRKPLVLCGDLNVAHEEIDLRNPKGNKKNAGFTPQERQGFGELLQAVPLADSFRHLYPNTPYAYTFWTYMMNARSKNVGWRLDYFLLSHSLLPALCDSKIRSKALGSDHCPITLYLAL

On to `Cc1noc(NS(=O)(=O)c2ccc(N)cc2)c1C`, for which the Potency result in [1], in assay [2], in [3], in [4], in [5] and in assay [6] was “inactive” in each case. The Potency result in assay [7], in assay [8] and in assay [9] was “inactive” throughout.
With `CCCCOc1ccc(CC(=O)NO)cc1`, the activity change, negative = inhibition in assay [10] (at 25.7 µM (top of the series)) was 0.283% (inactive). The max response in assay [10] (setting [19]) is -2.68%; in assay [10] (setting [20]), -0.905%.
In the case of `O=C(O)c1cc(=O)[nH]c(=O)[nH]1`, the Potency entry in [1], in assay [2], in assay [3], in [4], in assay [5] and in [6] was “inactive” each time. In addition, the Potency entry in [7], in assay [8] and in assay [9] was “inactive” throughout.
As for `N=C(N)c1ccc(OCCCCCOc2ccc(C(=N)N)cc2)cc1`, the Potency in [6] is 39.8 µM (active). In addition, the activity change, negative = inhibition in assay [10] (at 25.7 µM (top of the series)) is -3.38% (inactive); in assay [10] (at 57.5 µM (top of the series)), 3.95% (inactive). Moreover, the max response is 3.1% and 6.27% in assay [10] (setting [19]); -0.0009% and 12.3% in assay [10] (setting [20]).
As for `CC(C)(Sc1cc(C(C)(C)C)c(O)c(C(C)(C)C)c1)Sc1cc(C(C)(C)C)c(O)c(C(C)(C)C)c1`, the results for the activity change, negative = inhibition in assay [10] (at 25.7 µM (top of the series)) and in [10] (at 57.5 µM (top of the series)) were -2.44% (inactive) and 6.58% (inactive), respectively. Besides, the max response in assay [10] (setting [19]) is 2.96% and 13.3%; in assay [10] (setting [20]), 1.97% and 25.1%.
Turning to `Cc1cc(NS(=O)(=O)c2ccc(N)cc2)no1`, the Potency entry in assay [1], in assay [2], in assay [3], in assay [4], in [5] and in assay [6] was “inactive” throughout. Besides, the Potency result in assay [7], in assay [8] and in assay [9] was “inactive” in each case. Moreover, the activity change, negative = inhibition was 0.06% (inactive) in [10] (at 25.7 µM (top of the series)) and 10.1% (inactive) in [10] (at 57.5 µM (top of the series)). Further, the max response in [10] (setting [19]) was 8.41% and 20.8%; in [10] (setting [20]), 8.63% and 34.6%.
Consider `COc1cc2ncnc(Nc3cccc(Cl)c3)c2cc1OC`, for which the compound was classed as inactive in assay [11], in assay [12], in assay [13] and in assay [14]. The Potency in [15] is 8.91 µM (active); in [16], 6.31 µM (active); in [17], 2.51 µM (active); in assay [18], 5.62 µM (active).
In the case of `CC1=NN(c2ccccc2)C(=O)C1`, the Potency result in assay [1], in assay [2], in [3], in assay [4], in assay [5] and in assay [6] was “inactive” in each case. Moreover, the Potency result in assay [7], in assay [8] and in assay [9] was “inactive” each time. Further, the activity change, negative = inhibition in assay [10] (at 57.5 µM (top of the series)) was 5.32% (inactive). For the same compound, the max response in assay [10] (setting [19]) worked out at 16.1%; in assay [10] (setting [20]), 20.6%.
In the case of `CCn1cc(C(=O)O)c(=O)c2cc(F)c(N3CCNCC3)nc21`, the activity change, negative = inhibition was 0.491% (inactive) in assay [10] (at 25.7 µM (top of the series)) and 8.65% (inactive) in assay [10] (at 57.5 µM (top of the series)). Also, the max response in [10] (setting [19]) is 9.91% and 14.4%; in assay [10] (setting [20]), 12.7% and 27.2%.
Consider `O=C(O)c1cccnc1`, for which the activity change, negative = inhibition in [10] (at 25.7 µM (top of the series)) was -4.1% (inactive); in assay [10] (at 57.5 µM (top of the series)), 5.73% (inactive). For the same compound, the max response in assay [10] (setting [19]) was -11.4% and 15.3%; in assay [10] (setting [20]), -16.2% and 21.7%.
On to `COc1ccc2cc3[n+](cc2c1OC)CCc1cc2c(cc1-3)OCO2`, for which the Potency is 31.6 µM (active) in assay [6] and 39.8 µM (active) in [7]. For the same compound, the Potency entry in assay [9] is “inactive”. In assay [10] (at 25.7 µM (top of the series)), the activity change, negative = inhibition was -1.57% (inactive). The max response in [10] (setting [19]) is -13.6%; in assay [10] (setting [20]), -12.8%.
For the compound `CN(C)c1ccc(C(=C2C=CC(=[N+](C)C)C=C2)c2ccc(N(C)C)cc2)cc1`, the Potency in assay [1] is 1 µM (active); in assay [2], 2 µM (active); in assay [3] it was 2 µM (active); in assay [4], 2 µM (active); in [5], 2 µM (active); in assay [6], 0.794 µM (active). The Potency in [7] was 2 µM (active); in [8], 2.51 µM (active); in [9], 3.16 µM (active).
For `N[C@@H](Cc1ccc(O)c(O)c1)C(=O)O`, the compound was called inactive in assay [11] and in assay [12]. Also, the activity change, negative = inhibition in assay [10] (at 25.7 µM (top of the series)) is -1.67% (inactive). Moreover, the max response is -2.41% in [10] (setting [19]) and -4.9% in assay [10] (setting [20]).
Turning to `Cc1ncc([N+](=O)[O-])n1CCO`, the Potency entry in [1], in assay [2], in assay [3], in assay [4], in assay [5] and in assay [6] was “inactive” throughout. Further, the Potency result in assay [7], in [8] and in assay [9] was “inactive” in each case. Moreover, the activity change, negative = inhibition in [10] (at 57.5 µM (top of the series)) is 8.03% (inactive). Also, the max response came out at 17.2% in assay [10] (setting [19]) and 27.3% in [10] (setting [20]).

(Values after PubChem BioAssay (NCATS).)
